RORg inh – inhibitors of mouse ROR gamma transcriptional activity; P51450; Drosophila S2 Gal4-RORgamma UAS-luciferase reporter, 20 h; Potency, µM (top dose mostly 53.6 µM), usual class: inhibitors; 310,000 tested, 5.4% active; also: nearly all actives have a fitted effect of over 60% in size
Target sequence (P51450 whole entry, looked up, the tested form may be a part): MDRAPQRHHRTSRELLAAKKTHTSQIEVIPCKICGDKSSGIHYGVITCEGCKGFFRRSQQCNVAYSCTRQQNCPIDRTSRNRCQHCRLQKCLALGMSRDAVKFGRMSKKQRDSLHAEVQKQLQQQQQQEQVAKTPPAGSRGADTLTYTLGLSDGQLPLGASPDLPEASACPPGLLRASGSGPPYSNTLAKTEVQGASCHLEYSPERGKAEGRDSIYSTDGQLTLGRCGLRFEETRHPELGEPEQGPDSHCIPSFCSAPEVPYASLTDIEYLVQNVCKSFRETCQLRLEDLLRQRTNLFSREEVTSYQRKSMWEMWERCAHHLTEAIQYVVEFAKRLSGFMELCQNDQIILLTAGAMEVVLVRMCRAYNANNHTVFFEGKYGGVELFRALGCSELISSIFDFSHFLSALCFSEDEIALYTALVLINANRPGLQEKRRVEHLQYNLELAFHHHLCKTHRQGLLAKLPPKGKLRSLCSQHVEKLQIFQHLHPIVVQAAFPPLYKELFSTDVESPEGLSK
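Using a luciferase readout, inhibitors were identified by reduced reporter activity in Drosophila cells coexpressing a copper-inducible Gal4–ROR gamma fusion and UAS-driven Photinus luciferase, incubated 20 hr after 700 uM copper sulfate.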
MCF10A rerep – inducers of DNA re-replication in MCF 10A breast cells | MCF 10A DNA re-replication, Hoechst nuclear intensity, 48 h | Potency, µM (titrated, usually from 46.1 µM), hits mostly activators | 350,000 tested, 2.9% active | AID 624296; also: nearly all actives have a fitted effect of over 50% in size
Giardia killer – Giardia lamblia killing | 340,000 tested, 0.15% active | AID 540267 | Giardia lamblia trophozoite viability | activity change, % at 7.66 µM, hits read low; in the data active = activity change below about -80%; inconclusive = between about -30% and that limit;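 also: parasites exposed to compound for two days anaerobically before the ATP read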
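Giardia lamblia trophozoites (100 cells/well) were incubated with compounds for 48 h at 37 deg C under anaerobic conditions. Viability was read as ATP content by one-step luminescence after 15-30 min at room temperature.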
Gal4-VP16 FLuc – counter-screen for ROR gamma inhibitors: Gal4-VP16 reporter. Drosophila S2 Gal4-VP16 UAS-luciferase, luminescence, 20 h. Potency, µM (titrated, usually from 53.6 µM), usual class: inhibitors. 310,000 tested, 3.5% active. AID 2546;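 also: Gal4-VP16 expression switched on by copper sulfate through the metallothionein promoter; nearly all actives have a fitted effect of over 50% in size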
SW480 rereplic – DNA re-replication induction in SW480 cells; SW480 DNA re-replication, Hoechst DNA content imaging, 48 h; AID 624297; 340,000 tested, 1.8% active; Potency, µM (doses to about 46.1 µM), hits mostly activators; also: nearly all actives have a fitted effect of over 55% in size
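Image-based DNA-content assay: after two days of treatment, nuclei were labelled with the DNA dye Hoechst and imaged, and hits were compounds raising the count of nuclei showing high fluorescence intensity.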
Chronic BCR inh – chronic active BCR signaling inhibition. Potency, µM (highest dose often 46.1 µM), most hits filed as inhibitors. 340,000 tested, 0.05% active. ABC-DLBCL IkBa-CBG/CBR reporter, luminescence ratio, 4 h; active = well fitted inhibition curve with a large enough effect in the signal ratio, with a control signal flat, not every such curve was filed as active; inconclusive = small, poorly fitted or top-dose-only effect, or effect the other way, or a change in a side signal; the % refers to the signal ratio
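Cell line TMD8 (human ABC DLBCL), stably expressing tet-inducible CBG68-IkBa fusion and CBR; IMDM/0.5% FBS; cpd up to 46 uM; dox induction, 4 h, 37C/5% CO2; dual luminescence; green/red ratio; MG132 control.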
Hits are given with their value; . = inactive; ? = inconclusive; / = not tested or not shown; [ ] = another dose, or the depositor's remark. In the library only some 8.3% were active in any assay of this set; here they are far more common. Unless noted, calls follow the shape of the dose curve; as a rule, active = well fitted curve in the direction sought with a large enough effect; inconclusive = small, poorly fitted or top-dose-only effect, or another doubt; inactive = no such curve, though single readings can be large; an effect the other way counts as inactive or inconclusive.

SMILES | RORg inh | MCF10A rerep | Giardia killer | Gal4-VP16 FLuc | SW480 rereplic | Chronic BCR inh
COCCN(Cc1ccccc1)C(=S)Nc1ccc(Cl)cc1 | 7.1µM | . | . | .[10 µM] | . | ?
Cc1ccc(N2CCN(c3ccc(NCc4nc5ccccc5n4C)cc3)CC2)cc1 | 11.2µM | ? | . | . | . | .
NC(=S)COc1ccccc1 | 22µM | . | . | . | . | ?
Cn1c(N)c(C(=O)COC(=O)/C=C/c2cccc(Cl)c2)c(=O)n(C)c1=O | / | . | . | / | . | .
CO/N=C(/C)CCC(=O)OC[C@@H]1O[C@H](C#Cc2ccccc2)C=C[C@@H]1Oc1ccc(C)cc1 | .[10 µM] | / | / | .[10 µM] | / | /
Cc1c(C(=O)NC(=S)Nc2ccc3c4c(cccc24)CC3)cccc1[N+](=O)[O-] | 2.2µM | . | . | 5µM | . | .
Cc1ccc(S(=O)(=O)NCCC(=O)NCC(c2ccc(F)cc2)N2CCOCC2)cc1 (centres undefined) | / | . | . | / | . | .
CCOC(=O)c1c(C)[nH]c(C)c1C(=O)Cn1nnc(-c2ccccc2C)n1 | . | 20.6µM | . | . | . | ?
COc1ccc(NC(=O)C23CC4CC(C2)CC(n2cnc(Br)n2)(C4)C3)c(OC)c1 | 5.6µM | . | . | . | . | ?
CCC(C)(C)c1ccc(OCCCC[n+]2ccc(C)cc2)c(C(C)(C)CC)c1 | ? | 23µM | . | ? | . | .
Cc1ccc(-c2cn(-c3ccccc3)c3[n+]2CCCS3)cc1 | . | . | . | 11.2µM | . | .
CC(C)CN(C(=O)COC(=O)c1cncc(Br)c1)c1c(N)n(Cc2ccccc2)c(=O)[nH]c1=O | ? | ? | . | . | ? | .
CCOC(=O)c1cnc(-n2nc(C)cc2C)nc1NNc1ncc(-c2ccccc2)cn1 | 5.6µM | . | . | ? | . | .
Clc1ccc(CSc2nnc(-c3ccc4c(c3)OCO4)o2)cc1 | . | . | . | . | . | .
O=c1[nH]c(=O)n(Cc2ccco2)c2c1C(C(F)(F)F)(C(F)(F)F)N=C(CCc1ccccc1)N2 | ? | ? | . | . | . | ?
O=C(/C=C/c1ccc(O)cc1)c1cccs1 | 14µM | / | / | . | / | /
COC(=O)CC1=NN(c2ccccc2)C(=O)/C1=C\c1ccc(OC)cc1 | . | . | . | . | . | .
c1ccc2cc(CSCc3nc4ccccc4[nH]3)ccc2c1 | ? | 21µM | . | 11µM | . | .
Cn1c(CNC(=O)C2CCC(=O)N(CCc3cccc(F)c3)C2)nc2ccccc21 (centres undefined) | . | . | . | . | . | .
CCCN1C(=O)c2ccc(C(=O)Nc3cc(C)on3)cc2C1=O | . | . | . | .[0.365 µM] | . | .
CCN(C[C@H]1N[C@@](Cc2ccccc2)(C(=O)OC)[C@H]2C(=O)N(Cc3ccccc3)C(=O)[C@@H]12)C(=O)Nc1ccc(Cl)cc1 | / | ? | . | / | 18µM | .
CCOc1ccc(C2C=C(c3ccccc3)Nc3ncnn32)cc1 (centres undefined) | . | / | / | . | / | .
C=CCOC(=O)C1=C(C)NC(SCC(=O)Nc2ccccc2)=C(C#N)C1c1ccco1 (centres undefined) | . | . | . | ? | ? | .
Cc1cccc(-n2cc(CN(C)Cc3nccn3C)c(-c3cccc(F)c3)n2)c1 | 5.62µM | ? | . | ? | 18.4µM | .
CC(=O)c1c(C)n([O-])c2cc(C)ccc2[n+]1=O | .[10 µM] | . | -103.5 | . | . | .
SMILES | RORg inh | MCF10A rerep | Giardia killer | Gal4-VP16 FLuc | SW480 rereplic | Chronic BCR inh
CCSc1cc(C)nc2c(-c3ccccc3)c(C)nn12 | . | . | . | . | . | ?
Cc1ccc(NC2=C(Cl)C(=O)c3ccccc3C2=O)cc1 | ? | 7.3µM | . | ? | 4.1µM | .
CCOc1cc(/C=C2/C(=O)ON=C2C)ccc1OCc1ccccc1F | ? | ? | . | ? | 23µM | .
CCOc1ccc(NC(=S)NC(C)CCc2ccccc2)cc1 (centres undefined) | 2.5µM | . | . | 7.1µM | . | .
CCOc1c(OC)cccc1C1CC(=O)Nc2cc(OC)c(OC)cc21 (centres undefined) | . | . | . | . | . | ?
CC(=O)Oc1ccc(C2=NN(c3ccccc3)C(c3ccccc3)C2)cc1 (centres undefined) | . | 5.8µM | . | . | 18µM | .
C=C(C)C1Cc2c(ccc(C(=O)O)c2O)O1 (centres undefined) | . | / | / | . | / | /
COC(=O)c1ccc(C(NC(=O)OCc2ccccc2)/C(F)=C/[C@@H](C)C(=O)Nc2ccc(OC)cc2)cc1 (some centres undefined) | 20µM | / | / | ? | / | /
C/C(=N\NC(=O)c1cc(Cl)ccc1O)c1ccc(Br)s1 | 6.3µM | ? | . | 2.5µM | / | ?
COc1ccc(-c2cc(=S)ss2)cc1 | ? | . | / | . | . | /
Cn1ccc2cc(-c3ccc4ncnc(NCc5cccs5)c4c3)ccc21 | / | 12µM | . | / | ? | ?
C=C(C)COc1ccc(-c2[nH]ncc2Oc2ccc(OC)cc2)c(O)c1 | 13µM | ? | . | ? | . | ?
Cc1nn(Cc2ccccc2Cl)c2sc(C(=O)NCCCn3ccnc3)cc12 | . | ? | . | . | . | ?
O=c1[nH]c(CN(CCc2ccccc2)S(=O)(=O)c2ccc(Cl)cc2)nc2ccccc12 | 4.47µM | . | . | 6.31µM | ? | .
O=C(OCc1nnc(-c2ccccc2)o1)c1cccc(S(=O)(=O)N2CCOCC2)c1 | / | . | . | / | . | .
O=c1c2ccccc2ncn1Cc1nc2ccccc2s1 | . | . | . | . | . | .
O=c1cc(-c2ccccc2Cl)oc2c([N+](=O)[O-])c(O)cc(O)c12 | ? | 0.82µM | . | ? | . | ?
Cc1ccccc1NC(=O)CN1CCC(C(=O)c2ccc3c(c2)OCCO3)CC1 | . | . | . | . | . | ?
COc1ccc(-n2cc(CN(C)CCO)c(-c3cccc(F)c3)n2)cc1 | . | . | . | . | . | ?
Nc1ccc(C(=O)N/N=C/c2cn(Cc3ccc(F)cc3)c3ccccc23)cc1 | . | . | . | ? | . | ?
CCOC(=O)CCN1C(=O)[C@H]2[C@H]3[C@H](O)[C@H](O)C/C(=N/O[C@@H]4O[C@@H](COC(C)=O)[C@@H](OC(C)=O)[C@@H](OC(C)=O)[C@H]4OC(C)=O)[C@@H]3CC[C@@H]2C1=O | .[10 µM] | / | / | .[10 µM] | / | /
CO[C@H]1COC(=O)[C@@H](CCSC)NC(=O)C/C=C\[C@@H](C)COC(=O)[C@@H](OCc2ccccc2)/C=C\[C@@H]1C | .[10 µM] | / | / | .[10 µM] | / | /
COc1ccc(Nc2cc(C)c3ccc(O)cc3n2)cc1 | ? | ? | . | ? | ? | ?
CCC(=O)OC1C(N(C)C)CC(C)O[C@H]1O[C@H]1[C@H](C)[C@@H](O[C@H]2CC(OC)[C@@H](O)C(C)O2)[C@H](C)C(=O)O[C@@H](CC)[C@](C)(O)[C@@H](O)[C@H](C)C(=O)[C@@H](C)C[C@]1(C)O (some centres undefined) | . | . | / | . | . | /
CCn1c(-c2cccn(Cc3ccc(Cl)cc3Cl)c2=O)n[nH]c1=S | 10µM | . | . | . | . | .
O=C(Nc1ncnc2c1ncn2C1OC(COC(=O)c2ccccc2)C(F)C1O)c1ccccc1 (centres undefined) | 10µM | . | . | 11.2µM | . | ?
S=C(Nc1ccc(Cl)c(Cl)c1)NN1CCOCC1 | 7.9µM | . | . | 10µM | . | .
CCOc1ccc(-n2c(=O)c3sccc3n(CC(=O)NCC3CCCO3)c2=O)cc1 (centres undefined) | . | . | . | . | . | ?
O=C(C1CCN(S(=O)(=O)c2ccc(Cl)cc2)CC1)N1CCN(c2ccccn2)CC1 | / | . | . | / | . | ?

Compound activity: PubChem, National Center for Advancing Translational Sciences (NCATS)
